Experimental data as given in PubChem BioAssay (NCATS).
Results filed as inconclusive are left out. Calls of active or inactive are those of the source. The call rests on the fitted dose curve; in most records, active means well fitted cell-killing curve with a large enough effect; inconclusive means small, poorly fitted or top-dose-only effect, or effect the other way; inactive means no such curve, though single readings can be large or run the other way.

Assay: Quantitative High-Throughput drug screen in 47 multiple myeloma cell lines against the NCATS MIPE library collection: OPM2_DSMZ cell viability assay (AID 1919872); further: nearly all actives have a fitted effect of over 30% in size
Conditions: OPM2 myeloma viability, CellTiter-Glo ATP luminescence, 48 h; series mostly up to 45.8 µM; viability (% of DMSO): at the top concentration
Summary of the method: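 CellTiter-Glo ATP luminescence gave viability after 48 h compound treatment at 37C of 500 multiple myeloma cells per well. Normalisation used DMSO-only wells as 100% and media-only wells as 0% viability; primary qHTS of approved and investigational drugs.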
Potency means the concentration at half of the fitted maximal effect.

Row | SMILES | viability (% of DMSO) | Potency
1 | Nc1nc(F)nc2c1ncn2[C@@H]1O[C@H](COP(=O)(O)O)[C@@H](O)[C@H]1O | 105% (inactive) | –
2 | Cc1cccc(Nc2nc(-c3ccncc3)cs2)c1 | – | 10.5 µM (active)
3 | Nc1ncnc2ccccc12 | 110% (inactive) | –
4 | CC(C)(C)NC(=O)Nc1cccc(Nc2ncc(F)c(NC(C)(C)CO)n2)c1 | – | 16.6 µM (active)
5 | COc1ccc(Cc2nccc3cc(OC)c(OC)cc23)cc1OC | – | 11.8 µM (active)
6 | O=C1C[C@@H](c2ccc(O)cc2)Oc2cc(O)cc(O)c21 | 90.9% (inactive) | –
7 | O=C(O)c1cc(O)c2c(c1)C(=O)c1cccc(O)c1C2=O | 84.3% [at 92.2 µM] (inactive) | –
8 | O=C(O)CCC1CCC(c2cc(F)ccc2F)(S(=O)(=O)c2ccc(Cl)cc2)CC1 (stereo unspecified) | 104% (inactive) | –
9 | COc1ccc(Cc2ccc(NC(N)=O)cc2)cc1-c1cccc(Cl)c1 | 98.3% (inactive) | –
10 | CC(C)C[C@H](CC(=O)O)C(=O)N[C@@H](Cc1c[nH]c2ccccc12)C(=O)N[C@@H](C)c1ccccc1 | 109% (inactive) | –
11 | COc1ccc(C2CC(c3ccccc3)=NN2c2ccc(S(N)(=O)=O)cc2)cc1 (stereo unspecified) | 89.2% (inactive) | –
12 | CN[C@@H](C)C(=O)N[C@H]1CN(C(=O)CC(C)C)CC[C@H]2CC[C@@H](C(=O)NC(c3ccccc3)c3ccccc3)N2C1=O | 81.3% (inactive) | –
13 | C=C1C(=O)OC(CCCCCCCC)C1C(=O)O (stereo unspecified) | 104% (inactive) | –
14 | O=C(OCC#CCSc1nnc(-c2cccc3ccccc23)o1)c1cc2ccccc2s1 | 94% (inactive) | –
15 | CON=C(C(=O)N[C@@H]1C(=O)N2C(C(=O)OCOC(=O)C(C)(C)C)=C(C=Cc3scnc3C)CS[C@H]12)c1csc(N)n1 | 89.8% (inactive) | –
16 | NC[C@@H]1O[C@@H](O[C@H]2[C@@H](O)[C@H](O[C@@H]3[C@@H](O)[C@@H](N)C[C@H](N)[C@H]3O[C@H]3O[C@H](CN)[C@@H](O)[C@@H](O)[C@H]3N)O[C@H]2CO)[C@H](N)[C@@H](O)[C@@H]1O | 114% (inactive) | –
